The test deals with Pseudogymnoascus destructans 20631-21. Description: growth activity index (DuctApe, 0 = no growth, 9 = maximal growth) (index 0-9); higher = more fungal growth (less inhibition), active = 0 or less; extreme values may be limits of the assay. To be noted: temperature: 13 °C, YPD.
Where [1] appears, read: concentration level (1-4, increasing; Biolog proprietary): 1.
Setting [2] is: concentration level (1-4, increasing; Biolog proprietary): 2.
Where [3] appears, read: concentration level (1-4, increasing; Biolog proprietary): 3.
The mark [4] stands for this setting: concentration level (1-4, increasing; Biolog proprietary): 4.

Unmarked numbers belong to inactive results.
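Note: biolog Phenotype Microarray plates PM21–25, OD595 followed daily over 11 days, growth curves converted to index, mean of two independent experiments.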

Turning to `C[n+]1ccc(-c2cc[n+](C)cc2)cc1` [Methyl viologen] (Biolog plate: PM24), the growth activity index under setting [1] was 1, the growth activity index under setting [2] was 0 (active), the growth activity index under setting [3] was 0.333 and the growth activity index under setting [4] was 0.667.
Taken in the same sequence, the figures for `[O-][I+3]([O-])([O-])O` [Sodium metaperiodate] (Biolog plate: PM23) were 2, 2, 4.33 and 5.
On to `Nc1ncn[nH]1` [3-Amino-1,2,4-triazole] (Biolog plate: PM22), for which the growth activity index is 0 (active) under setting [1], 0 (active) under setting [2], 0 (active) under setting [3] and 0 (active) under setting [4].
In the case of `CC1C=CC=CCCC=CC=CC=CC=CC(OC2OC(C)C(O)C(N)C2O)CC2OC(O)(CC(O)C(O)CCC(O)CC(O)CC(O)CC(=O)OC(C)C(C)C1O)CC(O)C2C(=O)O` (stereo not drawn) [Nystatin] (Biolog plate: PM21), the growth activity index is, setting by setting: under setting [1], 1.75; under setting [2], 0 (active); under setting [3], 0 (active); under setting [4], 0 (active).
Regarding `C[C@@H]1C[C@@H]([C@H](O)CC2CC(=O)NC(=O)C2)C(=O)[C@@H](C)C1` [Cycloheximide] (Biolog plate: PM22), the growth activity index under setting [1] is 5, the growth activity index under setting [2] was 4, the growth activity index under setting [3] is 4.33 and the growth activity index under setting [4] is 4.33.
Turning to `O=[As]([O-])([O-])[O-].[Na+].[Na+].[Na+]` [Sodium Arsenate] (Biolog plate: PM22), the growth activity index reads like this: under setting [1], 4.67; under setting [2], 4.33; under setting [3], 4; under setting [4], 2.
Take `O=[Se](=O)([O-])[O-].[Na+].[Na+]` [Sodium Selenate] (Biolog plate: PM23): the growth activity index under setting [1] is 5, the growth activity index under setting [2] is 4, the growth activity index under setting [3] is 2.67 and the growth activity index under setting [4] is 3.
